According to PubChem BioAssay AID1159580 (chemical genetic matrix, 2015):
About 2,000 (36%) of roughly 5,500 compounds were called active. Not shown: some 18% with an inconclusive outcome. No stated cut-off is given here; in the data, active means normalized growth mostly below about 0.91 (no sharp cut-off); inconclusive means no clear call, values can overlap the other calls; inactive means mostly above about 0.92. This is one part of the list.

Assay: chemical genetic growth profiling, strain panel (AID 1159580);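 further: tested at 20 µM; growth read once vehicle control cultures reached saturation at 30 °C; 1 = growth at the plate median or of vehicle wells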
Details: growth OD

Measured: normalized growth

Oc1cc(O)c2c(c1)O[C@H](c1cc(O)c(O)c(O)c1)[C@H](O)C2
inactive: S. cerevisiae deletion strains, locus YJR043C, strain POL32, stronger effect = lower value 1.05 | S. cerevisiae deletion strains, locus YJR066W, strain TOR1, stronger effect = lower value 0.918 | S. cerevisiae deletion strains, locus YKL009W, strain mrt4, stronger effect = lower value 0.976 | S. cerevisiae deletion strains, locus YKL068W, stronger effect = lower value 1 | S. cerevisiae deletion strains, locus YKL085W, strain MDH1 (second series), stronger effect = lower value 1 | S. cerevisiae deletion strains, locus YKL085W, strain MDH1, stronger effect = lower value 1 | S. cerevisiae deletion strains, locus YKL160W, strain elf1, stronger effect = lower value 1.01 | S. cerevisiae deletion strains, locus YKR001C, strain vps1, stronger effect = lower value 0.973 | S. cerevisiae deletion strains, locus YKR026C, strain gcn3, stronger effect = lower value 1.02 | S. cerevisiae deletion strains, locus YKR091W, strain srl3, stronger effect = lower value 1.02 | S. cerevisiae deletion strains, locus YLL001W, strain dnm1, stronger effect = lower value 1.03 | S. cerevisiae deletion strains, locus YLL026W, stronger effect = lower value 1.02 | S. cerevisiae deletion strains, locus YLL041C, strain sdh2, stronger effect = lower value 1.02 | S. cerevisiae deletion strains, locus YLR027C, strain aat2, stronger effect = lower value 1 | S. cerevisiae deletion strains, locus YLR039C, strain RIC1, stronger effect = lower value 1.05 | S. cerevisiae deletion strains, locus YLR058C, strain SHM2, stronger effect = lower value 0.98 | S. cerevisiae deletion strains, locus YLR102C, strain apc9, stronger effect = lower value 0.976 | S. cerevisiae deletion strains, locus YLR113W, strain HOG1, stronger effect = lower value 0.977 | S. cerevisiae deletion strains, locus YLR221C, strain rsa3, stronger effect = lower value 1.01 | S. cerevisiae deletion strains, locus YLR258W, strain gsy2, stronger effect = lower value 1.01 | S. cerevisiae deletion strains, locus YLR262C, strain YPT6 (second series), stronger effect = lower value 1.03 | S. cerevisiae deletion strains, locus YLR262C, strain YPT6, stronger effect = lower value 1.06 | S. cerevisiae deletion strains, locus YLR268W, strain sec22, stronger effect = lower value 0.98 | S. cerevisiae deletion strains, locus YLR320W, strain mms22, stronger effect = lower value 1.04 | S. cerevisiae deletion strains, locus YLR330W, strain CHS5, stronger effect = lower value 1.01 | S. cerevisiae deletion strains, locus YLR342W, strain FKS1 (second series), stronger effect = lower value 0.996 | S. cerevisiae deletion strains, locus YLR342W, strain FKS1, stronger effect = lower value 1.01 | S. cerevisiae deletion strains, locus YLR357W, strain rsc2, stronger effect = lower value 0.986 | S. cerevisiae deletion strains, locus YLR370C, strain arc18, stronger effect = lower value 1.01 | S. cerevisiae deletion strains, locus YLR371W, strain rom2, stronger effect = lower value 0.981 | S. cerevisiae deletion strains, locus YLR384C, strain iki3, stronger effect = lower value 1.03 | S. cerevisiae deletion strains, locus YLR418C, strain cdc73, stronger effect = lower value 1.01 | S. cerevisiae deletion strains, locus YML016C, strain PPZ1, stronger effect = lower value 0.981 | S. cerevisiae deletion strains, locus YML032C, strain rad52, stronger effect = lower value 1.03 | S. cerevisiae deletion strains, locus YML120C, strain ndi1, stronger effect = lower value 1.04 | S. cerevisiae deletion strains, locus YML124C, strain tub3, stronger effect = lower value 0.999 | S. cerevisiae deletion strains, locus YMR058W, strain fet3, stronger effect = lower value 0.945 | S. cerevisiae deletion strains, locus YMR078C, strain ctf18, stronger effect = lower value 1 | S. cerevisiae deletion strains, locus YMR125W, strain sto1, stronger effect = lower value 1.02 | S. cerevisiae deletion strains, locus YMR129W, stronger effect = lower value 1.02 | S. cerevisiae deletion strains, locus YMR205C, strain PFK2, stronger effect = lower value 1.06 | S. cerevisiae deletion strains, locus YMR223W, strain ubp8, stronger effect = lower value 0.991 | S. cerevisiae deletion strains, locus YMR231W, strain pep5, stronger effect = lower value 0.987 | S. cerevisiae deletion strains, locus YMR307W, strain GAS1, stronger effect = lower value 1.07 | S. cerevisiae deletion strains, locus YNL067W, strain RPL9B, stronger effect = lower value 0.984 | S. cerevisiae deletion strains, locus YNL071W, strain lat1, stronger effect = lower value 1.03 | S. cerevisiae deletion strains, locus YNL153C, strain GIM3, stronger effect = lower value 0.957 | S. cerevisiae deletion strains, locus YNL183C, strain NPR1, stronger effect = lower value 0.951 | S. cerevisiae deletion strains, locus YNL209W, strain ssb2, stronger effect = lower value 1 | S. cerevisiae deletion strains, locus YNL233W, strain BNI4, stronger effect = lower value 0.987 | S. cerevisiae deletion strains, locus YNL248C, strain rpa49, stronger effect = lower value 1.03 | S. cerevisiae deletion strains, locus YNL250W, strain rad50, stronger effect = lower value 0.986 | S. cerevisiae deletion strains, locus YNL271C, strain bni1, stronger effect = lower value 0.988 | S. cerevisiae deletion strains, locus YNL298W, strain CLA4, stronger effect = lower value 0.969 | S. cerevisiae deletion strains, locus YNL307C, strain MCK1, stronger effect = lower value 0.981 | S. cerevisiae deletion strains, locus YNL322C, strain KRE1 (second series), stronger effect = lower value 1.02 | S. cerevisiae deletion strains, locus YNR049C, strain mso1, stronger effect = lower value 1.02 | S. cerevisiae deletion strains, locus YNR052C, strain pop2, stronger effect = lower value 0.994 | S. cerevisiae deletion strains, locus YOL012C, strain htz1 1.18 | S. cerevisiae deletion strains, locus YOL147C, strain pex11, stronger effect = lower value 0.988 | S. cerevisiae deletion strains, locus YOR001W, strain rrp6, stronger effect = lower value 1.03 | S. cerevisiae deletion strains, locus YOR061W, strain CKA2, stronger effect = lower value 0.99 | S. cerevisiae deletion strains, locus YOR069W, strain VPS5, stronger effect = lower value 0.99 | S. cerevisiae deletion strains, locus YOR070C, strain gyp1, stronger effect = lower value 1 | S. cerevisiae deletion strains, locus YOR080W, strain dia2, stronger effect = lower value 1.02 | S. cerevisiae deletion strains, locus YOR083W, strain WHI5, stronger effect = lower value 1.01 | S. cerevisiae deletion strains, locus YOR106W, strain vam3, stronger effect = lower value 0.999 | S. cerevisiae deletion strains, locus YOR136W, strain idh2, stronger effect = lower value 0.976 | S. cerevisiae deletion strains, locus YOR144C, strain elg1, stronger effect = lower value 1 | S. cerevisiae deletion strains, locus YOR184W, strain ser1, stronger effect = lower value 1.02 | S. cerevisiae deletion strains, locus YOR231W, strain MKK1, stronger effect = lower value 0.983 | S. cerevisiae deletion strains, locus YOR265W, strain rbl2, stronger effect = lower value 1.02 | S. cerevisiae deletion strains, locus YOR270C, strain vph1, stronger effect = lower value 1.1 | S. cerevisiae deletion strains, locus YOR290C, strain snf2, stronger effect = lower value 1.02 | S. cerevisiae deletion strains, locus YOR316C, strain cot1, stronger effect = lower value 0.98 | S. cerevisiae deletion strains, locus YPL051W, strain arl3, stronger effect = lower value 1 | S. cerevisiae deletion strains, locus YPL055C, strain LGE1, stronger effect = lower value 1.01 | S. cerevisiae deletion strains, locus YPL078C, strain atp4, stronger effect = lower value 1.05 | S. cerevisiae deletion strains, locus YPL106C, strain sse1, stronger effect = lower value 0.99 | S. cerevisiae deletion strains, locus YPL240C, strain hsp82, stronger effect = lower value 1.02 | S. cerevisiae deletion strains, locus YPL256C, strain CLN2, stronger effect = lower value 0.983 | S. cerevisiae deletion strains, locus YPR119W, strain clb2, stronger effect = lower value 0.992 | S. cerevisiae deletion strains, locus YPR141C, strain kar3, stronger effect = lower value 0.978 | S. cerevisiae deletion strains, locus YPR163C, strain tif3, stronger effect = lower value 0.988 | S. cerevisiae deletion strains, locus YPR167C, strain met16, stronger effect = lower value 1 | S. cerevisiae deletion strains, strain wtn01, stronger effect = lower value 0.975 | S. cerevisiae strains, strain wild type, stronger effect = lower value 1
